In PubChem BioAssay (NCI):
This is part of a sample that, as a whole, favours compounds with a hit. Of some 83,000 tested, about 20% had one in any assay.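 How to read the values: 0–100, growth inhibition (40 = 60% inhibited); 0, no net growth; -100 to 0, cell death (-40 = 40% of starting cells died; -100 = all dead).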 The source made the active and inactive calls.

What follows are compounds tested on SK-MEL-28 melanoma (assay: NCI-60 one-dose screen, 48 h (100 = growth as untreated, 0 = no growth, -100 = all killed)). Settings: 10 µM.
Description: Growth inhibition of the SK-MEL-28 human tumor cell line is measured as a screen for anti-cancer activity. Cells are grown in 96 well plates and exposed to the test compound for 48 hours. Compounds are tested at a single concentration, which is 10^-5 M for most compounds. The reported endpoint is percent growth (GI% or GIPRCNT), where numbers from 0 - 100% represent growth inhibition, and numbers from -100% - 0 represent cell death. For example, a value of 40 represents 60% growth inhibition. A value of 0 means no net growth occurred over the course of the experiment. A value of -40 indicates 40% of cells at the beginning of the experiment died by the end of the experiment. A value of -100 means all cells are dead at the end of the experiment.
NCI-60 Human Tumor Cell Lines Screen was performed using the standard one-dose NCI protocol, which is described in more detail at https://dtp.cancer.gov/discovery_development/nci-60/default.htm.
Compounds with GIPRCNT values below 10 were considered active. Activity score was based on GIPRCNT using the following formula: […]
Score is 0 for GIPRCNT values of 100 or above, 50 for GIPRCNT values of 0, and 100 for GIPRCNT values of -100.
In the case of `CC(=O)Cc1ccc(-c2ccccc2)cc1`, the growth is reported as 114% (inactive).
In the case of `CCCCOC(OCCCC)c1ccccc1`, the growth is reported as 107% (inactive).
With `CSc1[nH]c(=O)ncc1F` the growth was 111% (inactive).
With `NC(=S)CN1CCOCC1` the growth was 106% (inactive).
In the case of `O=c1[nH]c(O)c(/C=C2/C=Nc3ccccc32)[nH]1`, the growth is reported as 111% (inactive).
With `CC1(C)N=C(N)N=C(N)N1c1ccc(Cl)cc1` the growth was 90.4% (inactive).
With `Cc1cc(O)ccc1O` the growth was 108% (inactive).
In the case of `S=C(Nc1ccccc1)N1CCCCC1`, the growth is reported as 103% (inactive).
For `COc1cc2c3cc1Oc1c(OC)c(OC)cc4c1C(Cc1ccc(O)c(c1)Oc1ccc(cc1)CC3N(C)CC2)N(C)CC4` (stereo not given), the growth was -80.8% (active).
`C[N+](C)=c1ccc2nc3c(cc(Nc4ccccc4)c4ccccc43)oc-2c1` was tested, and the growth was 23.5% (inactive).
In the case of `CCCCCCCCOC(=O)c1ccccn1`, the growth is reported as 107% (inactive).
In the case of `CC(=O)CC(=O)N(C)C`, the growth is reported as 105% (inactive).
For `Nc1ccc(C(=O)c2ccc(N)c(Br)c2)cc1Br`, the growth was 45% (inactive).
With `CC1(O)CCCCC1O` (stereo not given) the growth was 113% (inactive).
`COc1ccc2c(c1)CCc1c-2n[nH]c1-c1[nH]nc2c1CCc1cc(OC)ccc1-2` was tested, and the growth was 58.7% (inactive).
In the case of `CC1Cc2ccccc2O1` (stereo not given), the growth is reported as 114% (inactive).
For `CC1(c2ccccc2)NC(=O)NC1=O` (stereo not given), the growth was 113% (inactive).
For `Nc1nc2c(c(-c3nc(N)nc4c3CCc3ccccc3-4)n1)CCc1ccccc1-2`, the growth was 115% (inactive).
In the case of `c1ccc(CN2COc3c(ccc4c3OCN(Cc3ccccc3)C4)C2)cc1`, the growth is reported as 34.1% (inactive).
`N#CSc1cc(S(N)(=O)=O)ccc1N` was tested, and the growth was 102% (inactive).
For `COC(=O)c1[nH]c(=O)c(C#N)c(C(=O)OC)c1C(=O)c1ccccc1`, the growth was 101% (inactive).
For `O=C(O)c1cccc([N+](=O)[O-])c1O`, the growth was 116% (inactive).
With `O=C1C=CC(=O)N1c1ccc(I)cc1Cl` the growth was 107% (inactive).
For `O=C(Nc1cc(-c2ccccc2)[nH]n1)c1ccc(Cl)cc1`, the growth was 117% (inactive).
For `O=S(=O)(O)C(Nc1ccccc1)c1ccccc1` (stereo not given), the growth was 104% (inactive).
With `CCOC(=O)C(O)C(O)C(=O)OCC` (stereo not given) the growth was 106% (inactive).
In the case of `NC(=S)N/N=C/c1ccc(N)cc1`, the growth is reported as 112% (inactive).
`CC(C)OC(=O)c1cc(NC(=S)OC(C)C)ccc1Cl` was tested, and the growth was 101% (inactive).
With `C[C@]12CC[C@@H]3c4ccc(OCC(=O)O)cc4CC[C@H]3[C@@H]1CCC2=O` the growth was 118% (inactive).
With `Cc1cc(C(C)(C)C)cc(C)c1Br` the growth was 109% (inactive).
In the case of `Nc1nc(N)c(N=Nc2ccc(C(=O)O)cc2)c(N)n1`, the growth is reported as 103% (inactive).
For `c1ccc(/C(=N\N=C(/c2ccccc2)c2cccs2)c2cccs2)cc1`, the growth was 108% (inactive).
With `Cc1cc(=O)n(-c2ccc(F)cc2)[nH]1` the growth was 119% (inactive).
With `COc1ccccc1NC(=O)C1=C(C)NC(C)=C(C(=O)Nc2ccccc2OC)C1c1cccc([N+](=O)[O-])c1` the growth was 82.2% (inactive).
For `N/N=C(/Cc1ccccc1)NNC(N)=S`, the growth was 114% (inactive).
With `NNc1ccccc1C(=O)O` the growth was 118% (inactive).
`O=C(CCNNC(=O)c1ccncc1)NCc1ccccc1` was tested, and the growth was 103% (inactive).
With `c1cc2cccc3c4cccc5cccc(c(c1)c23)c54` the growth was 107% (inactive).
With `CC(C)CCCC(=O)O` the growth was 99% (inactive).
With `CCCCOC(=O)c1ccc(C(C)C)cc1` the growth was 111% (inactive).
